# HP1b binding inh = HTS for Inhibitors of HP1-beta Chromodomain Interactions with Methylated Histone Tails; Potency, µM (series often up to 114 µM), inactives show top-dose activity change, negative = inhibition, most hits filed as inhibitors; AlphaScreen HP1-beta / biotin-H3K9me3 peptide binding; actives 0.56% (n = 390,000); AID 540317, 2011; Chromobox protein homolog 1 (Homo sapiens), P83916; further: potency means the concentration at half of the fitted maximal effect; nearly all actives have a fitted effect of over 70% in size
#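 HP1-beta protein (50 nM final) preincubated 30 min at room temperature with biotinylated H3(1-18)K9me3 peptide (50 nM) in PBS pH 7.4, 0.01% Tween-20, then compound added for 30 min. AlphaScreen streptavidin donor/nickel chelate acceptor beads (10 ug/mL final), 30 min dark, luminescence read.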
# L3MBTL1 block = qHTS Assay for the Inhibitors of L3MBTL1; AlphaScreen L3MBTL1–H3K9me1 peptide binding; Potency, µM (series often up to 57.1 µM), for the others: at the top dose activity, negative = inhibition, hits mostly inhibitors; actives 0.66% (n = 230,000); further: potency means the concentration at half of the fitted maximal effect; on the % scale 0 is the no-effect control and ±100 the full control effect; nearly all actives have a fitted effect of over 60% in size
# Target sequence (Q9Y468 whole entry, looked up): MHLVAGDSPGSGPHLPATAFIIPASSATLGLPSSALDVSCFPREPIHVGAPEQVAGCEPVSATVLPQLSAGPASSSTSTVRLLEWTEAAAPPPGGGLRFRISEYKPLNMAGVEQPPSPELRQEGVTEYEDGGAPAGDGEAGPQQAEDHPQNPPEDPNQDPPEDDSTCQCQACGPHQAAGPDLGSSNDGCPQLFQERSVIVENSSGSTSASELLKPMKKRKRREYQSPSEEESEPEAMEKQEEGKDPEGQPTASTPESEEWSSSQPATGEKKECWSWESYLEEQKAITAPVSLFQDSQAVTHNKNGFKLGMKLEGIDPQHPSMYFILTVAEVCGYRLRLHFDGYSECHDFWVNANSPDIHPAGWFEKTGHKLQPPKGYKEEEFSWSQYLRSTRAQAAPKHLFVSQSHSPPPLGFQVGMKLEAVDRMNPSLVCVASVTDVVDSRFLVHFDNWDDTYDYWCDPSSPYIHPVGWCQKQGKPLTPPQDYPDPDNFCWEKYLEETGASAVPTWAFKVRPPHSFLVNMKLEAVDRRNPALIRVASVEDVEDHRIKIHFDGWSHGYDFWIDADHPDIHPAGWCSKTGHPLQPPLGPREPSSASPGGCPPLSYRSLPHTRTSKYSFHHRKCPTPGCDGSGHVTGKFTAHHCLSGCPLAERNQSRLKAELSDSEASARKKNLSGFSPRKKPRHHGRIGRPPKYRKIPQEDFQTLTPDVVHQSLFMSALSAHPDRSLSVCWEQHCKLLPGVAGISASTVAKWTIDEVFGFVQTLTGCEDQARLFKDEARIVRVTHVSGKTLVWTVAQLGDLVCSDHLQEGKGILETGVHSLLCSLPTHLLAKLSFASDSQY
#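 Displacement of a biotinylated histone H3(1-15) peptide monomethylated at Lys9 (75 nM) from L3MBTL1 (50 nM) was measured by AlphaScreen after a 30 min room-temperature compound incubation; cefsulodin titration served as intraplate control.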
# G9a inh = qHTS Assay for Inhibitors of Histone Lysine Methyltransferase G9a | actives 8.8% (n = 350,000) | G9a H3K9 monomethylation, AlphaScreen, 2 h | Potency, µM (series often up to 102 µM), without a hit: at the highest dose activity, negative = inhibition, most hits filed as inhibitors | Histone-lysine N-methyltransferase EHMT2 (Homo sapiens), Q96KQ7; further: potency means the concentration at half of the fitted maximal effect; on the % scale 0 is the no-effect control and ±100 the full control effect; nearly all actives have a fitted effect of over 75% in size
#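 Chemiluminescent proximity detection of H3K9 monomethylation, read after 10 min bead incubation in the dark. Reaction: 20 nM G9a, 500 nM biotin-H3K9 peptide, 20 uM SAM cofactor, 2 h, room temperature, following 15 min enzyme-compound preincubation.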
# BAZ2B inh = qHTS Assay for Inhibitors of BAZ2B; Bromodomain adjacent to zinc finger domain protein 2B (Homo sapiens), Q9UIF8; AlphaScreen BAZ2B-H3K14Ac peptide displacement; Potency, µM (doses to about 114 µM), for the others: at the highest dose activity change, negative = inhibition, actives largely listed as inhibitors; actives 4.4% (n = 360,000); AID 504333, 2011; further: potency means the concentration at half of the fitted maximal effect; on the % scale 0 is the no-effect control and ±100 the full control effect; nearly all actives have a fitted effect of over 60% in size
#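 Multi-concentration screen (max 110 uM) measuring displacement of acetylated histone H3 peptide from BAZ2B by AlphaScreen, using 50 nM protein, 50 nM peptide and 10 ug/mL streptavidin donor plus Ni-chelate acceptor beads.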
# PI5P4Ka inh = qHTS for Inhibitors of phosphatidylinositol 5-phosphate 4-kinase (PI5P4K); actives 1.2% (n = 330,000); max response, %; PI5P4Kalpha enzyme, ADP-Glo luminescence, 60 min; active compounds read low; active means max response of -50% or lower; inconclusive means between -30% and -50%; inactive means -30% or higher; further: value at the top dose of about 77 µM; on the % scale 0 is the no-effect control and ±100 the full control effect
#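 Single end-point luminescence (ADP-Glo) quantified ADP from PI5P4Kalpha turnover; ATP 5 microM final, 1 h at RT, 0.1% CHAPS and 0.28 mM EGTA in HEPES pH 7.4.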
# JMJD2A Tudor = qHTS Assay for Inhibitors of JMJD2A-Tudor Domain; actives 4.4% (n = 390,000); Lysine-specific demethylase 4A (Homo sapiens), O75164; AID 504339, 2011; AlphaScreen JMJD2A-Tudor / H3K4me3 peptide binding; Potency, µM (doses to about 114 µM), without a hit: at the highest dose activity change, negative = inhibition, usual class: inhibitors; further: potency means the concentration at half of the fitted maximal effect; on the % scale 0 is the no-effect control and ±100 the full control effect; nearly all actives have a fitted effect of over 50% in size
# The depositor's hits bear a star; ? = inconclusive; / = not tested or not shown; [ ] = remark or other dose. Hits are enriched below; roughly 11% of the tested compounds scored in any of these assays. Unless noted, the call rests on the fitted dose curve; in most records, active means well fitted inhibition curve with a large enough effect; inconclusive means small, poorly fitted or top-dose-only effect; inactive means no such curve, though single readings can be large or run the other way.
SMILES,HP1b binding inh,L3MBTL1 block,G9a inh,BAZ2B inh,PI5P4Ka inh,JMJD2A Tudor
COc1cccc(C(=O)CSc2nnc(CNS(C)(=O)=O)n2-c2ccc(C)cc2)c1,?,-2%,18µM*,-24%,?,18µM*
COc1ccc(C)cc1NC(=O)NCc1cccn1Cc1ccccc1,60%,/,5%[59 µM],-16%,/,-32%
COc1cc(NS(=O)(=O)c2ccc(NC(=O)/C(=C\c3ccccc3OC)NC(=O)c3ccccc3)cc2)nc(OC)n1,27%,-2%,20µM*,-3%,/,-30%
CCn1cc(C(=O)NCc2ccccc2Cl)c(=O)c2cc(S(=O)(=O)N3CCc4ccccc4C3)ccc21,28%,/,6%[59 µM],/,/,-12%
Cc1cc2c(Nc3ccccc3)ncnc2s1,24%,11%,?,-13%,-20,-5%
Cc1ccc(C(=O)Nc2cccc(C(F)(F)F)c2)cc1NC(=O)c1c[nH]c2cc(C(F)(F)F)ccc2c1=O,47%,-2%,/,/,-1,-9%
O=c1[nH]c(=O)c2[nH]c(=O)n(-c3ccccc3)c2[nH]1,2%,/,/,/,-57*,-6%
CCCc1cc(=O)[nH]c(SCc2nc(-c3ccc(OC)cc3)no2)n1,20%[57 µM],/,10%[59 µM],1%,/,-30%
COc1cc(C(=S)N2CCCC2)cc(Cl)c1OCC(=O)Nc1ccc(C)cc1C,?,-11%,7.9µM*,?,?,?
Cc1ccc(S(=O)(=O)NNC(=O)Nc2ccccc2F)c(C)c1,30%,/,50µM*,-18%,-3,-12%
CCCCNC(=S)N1CCn2cccc2C1c1ccccc1 (centres undefined),7%,/,56µM*,/,8,-24%
Cc1cccc(C(=O)Nc2ccccc2C(=O)OCc2cc(=O)n3nc(C4CC4)sc3n2)c1,27%,/,23%[59 µM],-5%,/,-3%
OCCN(CCO)Cc1ccc(Br)cc1,-35%,/,20µM*,50µM*,-5,20µM*
O=c1[nH]c(Nc2ccc(F)cc2)cc2ccccc12,10%,/,11µM*,-10%,/,-14%
O=C(CN1CCc2[nH]c3ccccc3c2C1)N1CCCCC1,11%,/,16%[12.7 µM],-34%,8,-19%
COc1ccc(NC(=O)c2ccc(=O)oc2)cc1,36%,1%,50µM*,-4%,/,-22%
COc1cc(NC(=O)CSc2ncnc3sc4c(c23)CCC(C)C4)c(C(=O)O)cc1OC (centres undefined),5%,/,20µM*,-29%,-3,-18%
Nc1cc(=O)[nH]c(=O)n1-c1cccc(F)c1,22%,6%,6%,-13%,8,2%
COc1ccc(-c2ccc(NS(=O)(=O)c3cc(C)c(C)cc3C)cc2)nn1,16%[57 µM],/,-25%[59 µM],-16%,/,-24%
CCCCOc1ccc(C2=NC(c3cccs3)=Nc3ccc(OC)cc3N2)cc1,-23%,/,?,?,/,40µM*
COc1ccc(NS(=O)(=O)c2ccc(N3CCCC3)c(NC(=S)Nc3ccc(SC(F)F)cc3)c2)cc1,11µM*,-5%,?,?,-26,56µM*
Cc1ccc(NC(=O)Cn2c(-c3nonc3N)nc3ccccc32)cc1Cl,41%,/,0%[59 µM],-3%,/,-12%
CN(C)c1ccc(-c2nnn(CC(=O)Nc3ccccc3N3CCOCC3)n2)cc1,-18%,?,50µM*,?,/,?
CCOC(=O)N1CCc2c(sc(NCc3cc(OC)ccc3OC)c2C(=O)Nc2cc(OC)ccc2OC)C1,-7%,/,7.1µM*,32µM*,/,?
Cc1ccccc1NC(=O)CSC1=Nc2ccccc2C2=NC(Cc3ccccc3)C(=O)N12 (centres undefined),29%,/,0%[12.7 µM],-15%,/,-3%
SMILES,HP1b binding inh,L3MBTL1 block,G9a inh,BAZ2B inh,PI5P4Ka inh,JMJD2A Tudor
COc1ccc2c(c1)CCN=C2Cc1ccc(OC)c(OC)c1,20%,6%,4µM*,-7%,-7,-20%
Cc1ccc(/C=N\NC(=O)CCc2n[nH]c(=O)[nH]c2=O)o1,5%,/,-42%,3%,-26,16µM*
NC(=S)N/N=C/c1ccccc1,16%,4%,?,-34%,1,-18%
O=c1oc2ccccc2c(Cl)c1CN1CCCCC1,33%,-3%,50µM*,-16%,1,-8%
C[n+]1cnc(-c2ccccc2)cc1-c1ccccc1,?,16%,?,-3%,0,22µM*
CC[C@@H](C)[C@H](NS(=O)(=O)c1cccc2ccccc12)C(=O)N[C@H](C=O)Cc1c[nH]c2ccccc12,/,/,0%[59 µM],/,/,/
CCSC1=NC2(CCCCC2)Nc2sc3c(c21)CCCC3,?,/,4.5µM*,?,-26,22µM*
O=C(Nc1cccc2ccccc12)c1ccccc1NS(=O)(=O)c1cccc2cccnc12,12%,1%,?,-1%,-3,-16%
S=C(NCc1ccc(Cl)cc1)NCc1ccco1,-3%,/,-1%,-34%,-9,-36%
Cc1cc2c(NCCc3ccccc3)ncnc2s1,34%,/,50µM*,?,-24,3%
Cc1nnc(SCc2nc3ccccc3s2)n1-c1ccccc1,24%,11%,-24%[59 µM],-3%,/,-10%
COc1ccc(NC(=O)CN(C)CC(=O)Nc2ccccc2SC)cc1,?,11%,8.9µM*,20µM*,-6,32µM*
O=C(O)c1ccc(/C=C2\SC(=S)N(Nc3ccccc3)C2=O)cc1,-5%,-18%,50µM*,?,?,-23%
CC(C)c1ccc(CNc2n[nH]c(-c3ccco3)n2)cc1,9%,/,-6%[59 µM],-12%,/,-32%
CN(Cc1ccccc1)Cc1ccccc1,/,/,-2%[12.7 µM],/,/,/
Nc1ccc(NC2C[C@@H](C(=O)O)NC2=O)cc1 (some centres undefined),35%,4%,50µM*,-22%,-3,-15%
OC(C#CCN1CCCCC1)(c1ccccc1)c1ccccc1,23%,-7%,18%,-24%,0,-11%
COc1ccccc1CN1CCC(CNC(=O)c2cnn(-c3ccc(Cl)cc3)c2C2CCN(C(=O)OC(C)(C)C)CC2)CC1,25%,/,-27%[59 µM],3%[57.1 µM],/,-31%
